Test results taken from PubChem BioAssay (NCATS).
Active and inactive are the calls of the source. Entries that show only a call come without a potency. The call rests on the fitted dose curve; in most records, active means well fitted cell-killing curve with a large enough effect; inconclusive means small, poorly fitted or top-dose-only effect; inactive means flat fitted curve, though single readings scatter.
Potency means the concentration at half of the fitted maximal effect.

Assay: MultiTox-Fluor Cytotoxicity Assay - LYMP1-003 - Live Cells (AID 962)
Settings: LYMP1-003 lymphoblastoid cells, MultiTox-Fluor live-cell protease fluorescence; series mostly up to 92.2 µM
From the text: NIH Chemical Genomics Center [NCGC]
NIH Molecular Libraries Screening Centers Network [MLSCN]
National Institutes of Environmental Health Sciences [NIEHS]
National Toxicology Program [NTP]
We have developed a 1536-well cell-based assay for quantitative high throughput screening (qHTS) against a number of cell lines to determine in vitro cytotoxicity of small molecules. This particular assay uses a human lymphoblastoid cell line (LYMP1-003) purchased from Coriell Institute.
NCGC Assay Protocol Summary:
The MultiTox-Fluor Cytotoxicity Assay (Promega) is a homogeneous method to simultaneously measure the relative number of live and dead cells in culture by detecting changes in cell membrane integrity. There are two fluorogenic peptide substrates in the assay reagent. Viable cells are determined when the cell-permeant substrate (GF-AFC) enters the cell and is cleaved by protease from live cells resulting in liberated fluorophore. This live-cell protease activity restricted to viable cells is proportional to cell number. The dead cells are determined by using fluorogenic cell-impermeant peptide substrate (bis-AAF-R110) which cleaved by dead cell proteases leaking from damaged cell membrane.
Using the MultiTox-Fluor Cytotoxicity Assay, the relative number of live cells was measured in the lymphoblastoid cell line with complete culture medium following compound treatment for 16 hours. The assay was performed in opaque black Kalypsys 1536-well plates. In the screen, tetraoctylammonium bromide was used as positive control. Library compounds were measured for their ability to cause acute toxicity in the cell line, as reflected by a decrease in live cell protease activity, in a concentration-dependent manner. […] AC50 values were determined from concentration-response data modeled with the standard Hill equation.
qHTS protocol for MultiTox-Fluor Cytotoxicity assay
[Step] [Parameter] [Value] [Description]
1. Reagent; 5 uL; 2500 lymphoblastoid cells/well
2. Time; 5 hr; 37 C incubation
4. Controls; 23 nL; Tetraoctylammonium bromide 6.4pM to 92 uM
5. Time; 16 hr; 37 C incubation
6. Reagent; 5 uL; MuliTox-Fluor Assay reagent
7. Time; 60 min; Room Temperature
8. Detection; live-cell fluorescence (Ex/Em=405/510); EnVision plate reader
Keywords: cell viability, cytotoxicity, lymphoblastoid cell line, fluorescence, NTPHTS, NTPHTS_NCGC, NIEHS, EPA, DSSTox, MLSMR, MLSCN, NIH Roadmap, qHTS, NCGC
With `Brc1ccccc1-c1ccccc1` the Potency was “inactive”.
In the case of `CCCCCCCCCCCCCCCC[n+]1ccccc1`, the Potency is reported as 31.6 µM (active).
For `Nc1cccc2c(N)cccc12`, the Potency was “inactive”.
In the case of `CC(C)(c1ccc(O)cc1)c1ccc(O)cc1`, the Potency is reported as “inactive”.
In the case of `C1=CC2C3C=CC(C3)C2C1` (stereo not given), the Potency is reported as “inactive”.
For `O=C(Oc1ccccc1)c1ccccc1O`, the Potency was “inactive”.
With `Nc1c2ccccc2nc2ccccc12` the Potency was “inactive”.
For `CC(=O)OC/C=C(C)/C=C/C=C(C)/C=C/C1=C(C)CCCC1(C)C`, the Potency was “inactive”.
With `Cc1ccc(O)cc1` the Potency was “inactive”.
For `O=C(NO)c1ccccc1`, the Potency was “inactive”.
For `CC(C)(C)c1ccc(O)c(O)c1`, the Potency was “inactive”.
With `COc1cc(C=O)ccc1O` the Potency was “inactive”.
For `OCc1c[nH]c2ccccc12`, the Potency was “inactive”.
In the case of `c1ccc2occc2c1`, the Potency is reported as “inactive”.
For `CC(C)C(C)(C)C(C)(C)C(C)(C)S`, the Potency was “inactive”.
In the case of `CCCCC(CC)COC(=O)c1ccccc1C(=O)O` (stereo not given), the Potency is reported as “inactive”.
In the case of `CCCC(=O)c1cc(O)c(O)cc1O`, the Potency is reported as “inactive”.
In the case of `O=C(c1ccccc1)c1ccccc1`, the Potency is reported as “inactive”.
With `Cc1cc(C(C)(C)C)c(O)c(C(C)(C)C)c1` the Potency was “inactive”.
For `Oc1ccccc1`, the Potency was “inactive”.
